Activity calls are given as the source filed them. The calls were made as follows: active = hit-call score of the fitted dose curve at least 0.9, where 1 is the maximum; inactive = score below 0.9.
assay: CCTE_Deisenroth_DEVTOX-GLR_Ecto_CellCount: Viability Assessment in CCTE's DevTox GLR-Ecto Assay, Deisenroth Lab
Procedure: CCTE_Deisenroth_DEVTOX-GLR_Ecto assay is a cell-based, multiplex-readout assay that uses RUES2-GLR, a human pluripotent cell line, with measurements taken at 48 hours after chemical dosing in a 384-well microplateCCTE_Deisenroth_DEVTOX-GLR_Ecto_CellCount is 1 of 4 assay components calculated from the CCTE_Deisenroth_DEVTOX-GLR_Ecto assay and it measures cell count. Using fluorescent nuclei staining, gain-of-signal activity can be used to understand changes in cell viability with fluorescent microscopy. It is designed to make measurements of nuclei counts as a surrogate for cell number, as detected with optical fluorescence microscopy by Perkin Elmer Harmony nuclei detection algorithm. To generalize the intended target to other relatable targets, this assay component is annotated to the cell cycle intended target family, where the subfamily is cytotoxicity.Data from the assay component CCTE_Deisenroth_DEVTOX-GLR_Ecto_CellCount was analyzed as 1 assay endpoint. The endpoint the percent change in the cell count relative to the 0.2% DMSO control in the CCTE_Deisenroth_DEVTOX-GLR_Ecto assay. Furthermore, this assay endpoint can be referred to as a […] readout, because this assay has produced multiple assay endpoints where this one serves as a measure of cytotoxicity.
All assay protocols are aligned to the DevTox GLR-Endo assay workflow. Cells are seeded into 384-well microplates for 24 hours prior to initiating differentiation in defined media for a total duration of 48 hours. A total of two chemical exposures are administered in 24-hour intervals during the 48-hour differentiation period. At the assay termination point, cells are fixed and stained with a fluorescent dye demarcating the nucleus. High-content imaging is used to acquire brightfield and fluorescent channel images across 5 fields per well. Cell identification and mean biomarker fluorescence intensities are calculated with image analysis software to determine the total cell counts for viability assessment and the biomarker expression frequency for each lineage-dependent assay. A typical experimental design tests a 10-point concentration series (1 nM - 200 uM) for 28 compounds in single technical replicate. Assay plate controls include non-differentiated pluripotent cells (baseline control), lineage-specific differentiated cells (differentiation control), and DMSO solvent exposed differentiated cells (solvent control). Experiments typically comprise a minimum of four experimental replicates (n=4).

With `Nc1cccc2c1C(=O)N(C1CCC(=O)NC1=O)C2=O` (stereo unspecified) as the compound, how does the outcome read?
Its outcome is “inactive”.

Which outcome does the source give for `CC/C(=C(/CC)c1ccc(O)cc1)c1ccc(O)cc1` here?
The outcome was “inactive”.

Which outcome does the source give for `O=C1NC(=O)C(c2ccccc2)(c2ccccc2)N1` here?
Its outcome is “inactive”.

Which outcome does the source give for `CCCC(CCC)C(=O)O` here?
The outcome was “inactive”.

For `O=C1CCC(N2C(=O)c3ccccc3C2=O)C(=O)N1` (stereo unspecified), which outcome is on record?
The outcome was “inactive”.

Which AC50 does the source give for `CC1=C(/C=C/C(C)=C/C=C/C(C)=C/C(=O)O)C(C)(C)CCC1` here?
Its AC50 is 0.0242 µM (active).

With `O=c1[nH]cc(F)c(=O)[nH]1` as the compound, how does the AC50 read?
The AC50 was 3.87 µM (active).

Which outcome does the source give for `O=C1NS(=O)(=O)c2ccccc21` here?
The outcome was “inactive”.

With `Nc1nc2ncc(CNc3ccc(C(=O)N[C@@H](CCC(=O)O)C(=O)O)cc3)nc2c(=O)[nH]1` as the compound, how does the outcome read?
The outcome was “inactive”.

For `CC1=C(/C=C/C(C)=C/C=C/C(C)=C\C(=O)O)C(C)(C)CCC1`, which AC50 is on record?
The AC50 was 0.46 µM (active).

Which outcome does the source give for `CC1(C)S[C@@H]2[C@H](NC(=O)Cc3ccccc3)C(=O)N2[C@H]1C(=O)O` here?
Its outcome is “inactive”.

Which AC50 does the source give for `CS(=O)(=O)OCCCCOS(C)(=O)=O` here?
Its AC50 is 20.4 µM (active).

Which outcome does the source give for `CN(Cc1cnc2nc(N)nc(N)c2n1)c1ccc(C(=O)N[C@@H](CCC(=O)O)C(=O)O)cc1` here?
The outcome was “inactive”.

Which outcome does the source give for `CC(C)(c1ccc(O)cc1)c1ccc(O)cc1` here?
Its outcome is “inactive”.

With `CC(=O)Nc1ccc(O)cc1` as the compound, how does the outcome read?
Its outcome is “inactive”.

Which AC50 does the source give for `CCN(CC)CCNC(=O)c1c(C)[nH]c(/C=C2\C(=O)Nc3ccc(F)cc32)c1C` here?
Its AC50 is 1.25 µM (active).

Source: PubChem BioAssay AID2284426 (EPA ToxCast)
